Structures are written as SMILES. Out of some 310,000 compounds screened, about 14,000 (4.5%) showed an effect of 50% or more. Effects have a minus sign here. Many of the other results were omitted from the sample, so strong results are more common in it than they were.
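Also: peak tail current of the secondary pulse compared with the same well before compound.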

The target of the assay is human ether-à-go-go-related gene (hERG) potassium channel (human, UniProt Q12809). The experiment in a line: primary screen, population patch clamp on CHO cells stably expressing hERG; higher = less effect of the substance.
Sequence of human ether-à-go-go-related gene (hERG) potassium channel (Q12809 whole entry, looked up): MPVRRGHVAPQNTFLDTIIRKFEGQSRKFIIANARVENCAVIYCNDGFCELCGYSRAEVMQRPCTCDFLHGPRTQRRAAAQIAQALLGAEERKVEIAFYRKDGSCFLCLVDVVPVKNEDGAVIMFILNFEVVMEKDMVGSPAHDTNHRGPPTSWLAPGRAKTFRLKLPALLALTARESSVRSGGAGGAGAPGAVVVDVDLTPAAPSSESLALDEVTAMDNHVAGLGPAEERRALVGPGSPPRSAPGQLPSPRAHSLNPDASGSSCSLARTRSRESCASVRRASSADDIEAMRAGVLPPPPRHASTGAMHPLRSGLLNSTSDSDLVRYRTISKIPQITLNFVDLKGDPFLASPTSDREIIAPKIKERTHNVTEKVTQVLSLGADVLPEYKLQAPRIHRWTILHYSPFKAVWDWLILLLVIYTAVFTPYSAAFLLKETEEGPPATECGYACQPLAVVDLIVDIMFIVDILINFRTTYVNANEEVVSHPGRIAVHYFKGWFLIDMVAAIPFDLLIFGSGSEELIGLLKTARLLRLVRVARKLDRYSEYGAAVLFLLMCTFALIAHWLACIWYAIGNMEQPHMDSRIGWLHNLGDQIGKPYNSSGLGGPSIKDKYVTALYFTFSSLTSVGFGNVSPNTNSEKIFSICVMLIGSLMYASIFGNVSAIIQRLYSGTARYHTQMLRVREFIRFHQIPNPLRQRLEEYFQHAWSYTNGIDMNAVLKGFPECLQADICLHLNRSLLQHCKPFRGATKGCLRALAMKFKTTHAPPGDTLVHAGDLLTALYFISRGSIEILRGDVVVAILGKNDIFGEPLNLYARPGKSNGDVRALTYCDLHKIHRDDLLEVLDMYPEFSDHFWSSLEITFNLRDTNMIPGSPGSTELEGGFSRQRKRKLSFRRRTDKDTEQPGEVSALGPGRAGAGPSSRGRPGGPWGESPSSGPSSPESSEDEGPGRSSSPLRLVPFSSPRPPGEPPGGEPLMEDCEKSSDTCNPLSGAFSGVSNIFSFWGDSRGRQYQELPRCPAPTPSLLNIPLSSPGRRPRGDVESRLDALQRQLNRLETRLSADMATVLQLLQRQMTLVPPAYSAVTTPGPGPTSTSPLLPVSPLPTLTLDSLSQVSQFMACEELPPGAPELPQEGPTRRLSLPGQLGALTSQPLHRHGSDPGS
In the case of `CCCCn1c(=O)[nH]c(=O)c2c1nc(-c1ccccc1F)n2Cc1ccccc1OC`, the “hERG current change (%, negative = inhibition) at 10uM” value was determined as 11.5%.
Consider `CN(C)S(=O)(=O)c1ccc(Cl)c(NC(=O)CN2CCN(Cc3ccc4c(c3)OCO4)CC2)c1`, for which the “hERG current change (%, negative = inhibition) at 10uM” value is reported as -64.6%.
For `O=C1C2CCCN2C(c2ccc(Cl)cc2)N1c1ccccn1` (stereo not drawn), the “hERG current change (%, negative = inhibition) at 10uM” value is -3.03%.
`Cc1ccc(C2CC(c3ccc(NS(C)(=O)=O)cc3)=NN2C(=O)c2ccco2)cc1` (stereo not drawn): the “hERG current change (%, negative = inhibition) at 10uM” value is recorded as -78.5%.
The value for `C/C(=N\OCC(=O)Nc1ccccc1C(C)(C)C)c1ccc2c(c1)OCCO2` was -10.9%; that for `OCC1(CCc2ccccc2)CCN(C/C=C/c2ccccc2)CC1` was -80.9%; that for `CCOc1ccc(NS(=O)(=O)c2ccc(C(=O)N3CCN(C(C)=O)CC3)cc2)cc1` was 26.6%.
Then `CS(=O)(=O)O.Clc1cccc2c1Sc1ccccc1CC2N1CCNCC1` (stereo not drawn), with -72.4%.
The value for `COc1cccc(CN(CC(=O)NCC2CCCO2)C(=O)CNS(=O)(=O)c2ccccc2)c1` (stereo not drawn) was 7.52%.
With `CN1CCN(CCCNC(=O)Nc2ccc([N+](=O)[O-])cc2)CC1`, the “hERG current change (%, negative = inhibition) at 10uM” value was -7.46%.
Then `Cc1nnc(NC(=O)CCSc2ccccc2)s1`, with 1.73%.
Take `CN1CCc2nc(NC(=O)COc3ccc(C#N)cc3)sc2C1`: the “hERG current change (%, negative = inhibition) at 10uM” value worked out at -7.85%.
The value for `CCCCN1C(Nc2ccccc2)=NC[C@@H]1C` was 14.4%; that for `CC1Sc2ccc(S(=O)(=O)NCCc3ccccc3)cc2NC1=O` (stereo not drawn) was 12.5%.
Then `Cc1ccc(Cn2nnnc2CN2CCC(n3nnc4cc(C)ccc43)CC2)cc1`, with -65.2%; and `Cc1cccc(NC(=O)Nc2ccccc2[N+](=O)[O-])n1`, with 16.7%; and `CCN(CC)c1ncnc2c1ncn2Cc1c(Cl)cccc1Cl`, with 2.93%.
The value for `Nc1cc(N)nc(SCC(=O)Nc2ccc3c(c2)OCCCO3)n1` was 8.03%; that for `O=c1oc2ccccc2c2c1ncn2CCN1CCOCC1` was -8.76%.
In the case of `Cn1cccc1C(=O)OCc1csc(-c2ccccc2)n1`, the “hERG current change (%, negative = inhibition) at 10uM” value is -20.9%.
On to `Cc1ccc(-n2nnnc2SCC(=O)NNC(=O)c2ccco2)cc1C`, for which the “hERG current change (%, negative = inhibition) at 10uM” value is recorded as 24.3%.
Then `CCn1c(CO)nc2c1c(=O)[nH]c(=O)n2Cc1ccccc1`, with 17.7%.
With `Cc1nc2cc(Nc3nnc(-c4ccccc4)c4ccccc34)ccc2n1C`, the “hERG current change (%, negative = inhibition) at 10uM” value is on record as -67.2%.
In the case of `CC(C)CN1C2CCCC1CC(NC(=O)c1ccc([N+](=O)[O-])cc1)C2` (stereo not drawn), the “hERG current change (%, negative = inhibition) at 10uM” value is listed as -78.3%.
For the molecule `CCOC(=O)C1(CC2CCCCO2)CCN(Cc2c(C)cc(C)cc2-n2cccn2)CC1` (stereo not drawn), the “hERG current change (%, negative = inhibition) at 10uM” value is given as -77.8%.
The value for `COc1cc2cc(C)c(SCC(=O)N3CCN(C(=O)c4ccco4)CC3)nc2cc1OC` was -66%.
For the molecule `CC12CCC(=O)N1c1ccccc1C(=O)N2c1ccccc1` (stereo not drawn), the “hERG current change (%, negative = inhibition) at 10uM” value came to -9.9%.
Then `COc1cccc(=O)c2c(C)n(-c3ccc(C(=O)O)cc3)c(C)c12`, with 6.33%.
The value for `CC(=O)N1CCN(S(=O)(=O)c2ccc3c(c2)OCCO3)CC1` was 10.5%; that for `O=C(NC1CCN(C(=O)Nc2ccccc2)CC1)C1CCCCC1` was -7.88%.
Consider `CC(C)CN1CCC(=O)N([C@H](COc2ccccc2)Cc2ccccc2)CC1`, for which the “hERG current change (%, negative = inhibition) at 10uM” value is listed as -71.7%.
For the molecule `O=C1c2ccccc2C(=O)N1CCc1nn[nH]n1`, the “hERG current change (%, negative = inhibition) at 10uM” value is reported as 17%.
The value for `CCOC(=O)CNC(=O)CSc1nc2cccnc2n1CC` was -7.04%; that for `O=C(c1cccs1)[C@@H]1[C@@H]2C(=O)N(Cc3ccc4c(c3)OCO4)C(=O)[C@@H]2C2c3ccccc3C=CN21` (stereo partly drawn) was -26.7%.
For the molecule `N#Cc1ccsc1NC(=O)CN1CCCCCC1`, the “hERG current change (%, negative = inhibition) at 10uM” value stood at -3.42%.
The value for `CC(Sc1nc(=O)cc(N)n1CCc1ccccc1)C(=O)NCc1ccccc1` (stereo not drawn) was 3.18%.
Take `CCOc1ccc2nc(NS(=O)(=O)Cc3ccccc3)sc2c1`: the “hERG current change (%, negative = inhibition) at 10uM” value amounted to 9.15%.
Then `COc1ccc(N2CC(C(=O)Nc3nc4ccccc4s3)CC2=O)cc1` (stereo not drawn), with -48.9%.
The value for `Cc1ccc(N2CC(C(=O)N3CCN(C(=O)c4ccco4)CC3)CC2=O)cc1` (stereo not drawn) was -71.7%.
Then `C=C[C@H]1CN2CC[C@H]1C[C@@H]2[C@@H](O)c1ccnc2ccccc12`, with -57.1%.
As for `O=C1NN(c2cccc(Br)c2)C(=O)/C1=C/c1ccc(-c2cc([N+](=O)[O-])ccc2O)o1`, the “hERG current change (%, negative = inhibition) at 10uM” value turned out to be -9.65%.
As for `COc1cnc(-c2ccccc2)nc1Oc1cccc(C)c1C`, the “hERG current change (%, negative = inhibition) at 10uM” value is recorded as -0.114%.
As to `Cc1cc(C(=O)NCC(=O)OCC(=O)N(C(C)C)C(C)C)ccc1[N+](=O)[O-]`, the “hERG current change (%, negative = inhibition) at 10uM” value is given as 10.6%.
Then `COc1ccc(CNC(=O)C(C)Sc2nc3ccccc3c(=O)n2CCCN2CCOCC2)cc1` (stereo not drawn), with -84.9%; and `O=C(Nc1cc2ccccc2oc1=O)c1ccccc1`, with 22.7%; and `Cc1ccc(CSCCNC(=O)CN(c2ccccc2)S(C)(=O)=O)cc1`, with 1.75%.
Consider `CCOC(=O)C1CCCN(c2nnnn2-c2ccccc2)C1` (stereo not drawn), for which the “hERG current change (%, negative = inhibition) at 10uM” value turned out to be -5.57%.
The value for `Cc1ccc(NC(=O)COC(=O)COc2cccc3c2OC(C)(C)C3)c(C)c1` was 19.8%; that for `CCCCN(CCCC)CCNC(=O)CN1C(=O)CSc2ccc(S(=O)(=O)N3CCCCC3)cc21` was -74.7%; that for `CN(CC(=O)Nc1ccc(Cl)c(C(F)(F)F)c1)C(=O)C1CC(=O)N(Cc2ccco2)C1` (stereo not drawn) was -20.1%.
Then `COCC1CCCCN1Cc1cn[nH]c1-c1ccc(OC)cc1OC` (stereo not drawn), with -25.5%; and `CCc1ccccc1NC(=O)c1cc(=O)c2ccccc2o1`, with -1.16%; and `O=C(C1CCN(C2CCN(Cc3cccc4c3OCO4)CC2)CC1)N1CCOCC1`, with -34.7%.
Turning to `CCOc1ccccc1NC(=O)CCCCCN1C(=O)[C@@H]2Cc3ccccc3CN2C1=O`, the “hERG current change (%, negative = inhibition) at 10uM” value is -42.6%.
For `COC(=O)c1sc2nc(SCC(=O)N(C)c3ccccc3)n(N)c(=O)c2c1C`, the “hERG current change (%, negative = inhibition) at 10uM” value came to 27.4%.
Consider `COc1ccccc1N1CCN(C(=O)C2CC2)CC1`, for which the “hERG current change (%, negative = inhibition) at 10uM” value was 20%.
On to `CNC(=O)c1ccccc1Sc1ccccc1CO`, for which the “hERG current change (%, negative = inhibition) at 10uM” value stood at 27.9%.
On to `O=C(Cc1ccc([N+](=O)[O-])cc1)NC1CCCCCC1`, for which the “hERG current change (%, negative = inhibition) at 10uM” value is reported as 7.55%.
The value for `Cl.OC(COc1ccc(Br)cc1)CN1CCCC1` (stereo not drawn) was -24.3%.
Take `COc1cccc(CC(=O)Nc2cc(S(=O)(=O)N3CCCCC3)ccc2C)c1`: the “hERG current change (%, negative = inhibition) at 10uM” value turned out to be -15.9%.
Consider `CCOc1cc(C2C(C(=O)O)c3cc(OCC)c(OCC)cc3C(=O)N2C)ccc1O` (stereo not drawn), for which the “hERG current change (%, negative = inhibition) at 10uM” value was 2.69%.
On to `CCN1CCN(C(c2cccs2)C(C)NC(=O)Oc2ccccc2)CC1` (stereo not drawn), for which the “hERG current change (%, negative = inhibition) at 10uM” value was -38.5%.
Then `O=C(CNC(=O)c1ccc([N+](=O)[O-])cc1)c1ccccc1`, with -6.36%; and `Cc1ccc2nc(SCc3ccc([N+](=O)[O-])cc3)nc(C)c2c1`, with 0.901%.
Regarding `CCC(C)(C(=O)NC1CCCCC1)N(Cc1ccco1)C(=O)CC1NC(=O)NC1=O` (stereo not drawn), the “hERG current change (%, negative = inhibition) at 10uM” value was 5.88%.
For `NC(=O)CSc1nc2ccccc2c(=O)n1CCc1ccccc1`, the “hERG current change (%, negative = inhibition) at 10uM” value is on record as 8.93%.
For `CCCCNC(=S)NCCN1CCN(C(=S)NCCCC)CC1.Cl`, the “hERG current change (%, negative = inhibition) at 10uM” value is given as -8.2%.
The value for `O=[N+]([O-])c1ccc2c(c1)C(N1CCOCC1)/C(=C/COc1ccc(Cl)cc1Cl)O2` (stereo not drawn) was -1.06%; that for `C#CCNC(=O)C1=C[C@@H](c2ccc(C#C)cc2)C[C@@H](OCCCCO)O1` was -3.88%; that for `O=[N+]([O-])c1cc(/C=N/n2cnnc2)ccc1N1CCCC1` was -38.7%.
Then `CCCSc1nc2c(cnn2-c2ccc(F)cc2)c(=O)[nH]1`, with 6.84%; and `O=C(CN1CCOCC1)N1N=C(c2cccs2)CC1c1cccs1` (stereo not drawn), with 18.9%.
Then `CCn1c(COc2ccc(=O)n(-c3ccccc3)n2)nnc1SCc1ccccc1`, with -48.2%.
On to `O=C(NC1CS(=O)(=O)CC1NCc1ccco1)c1ccccc1` (stereo not drawn), for which the “hERG current change (%, negative = inhibition) at 10uM” value was determined as 2.09%.
As for `CCCCOc1ccc(NC(=O)CSc2nnnn2C)cc1`, the “hERG current change (%, negative = inhibition) at 10uM” value amounted to -2.43%.
In the case of `O=C(Nc1ccccc1SCC1CSc2nc3ccccc3c(=O)n21)c1ccccc1` (stereo not drawn), the “hERG current change (%, negative = inhibition) at 10uM” value was -67.7%.
The value for `COc1ccc(-c2nc(CN3CCN(C(=O)c4ccco4)CC3)c(C)o2)cc1OC` was 1.8%; that for `O=C(O)c1cc(-c2ccccc2)nc(-c2ccccc2)c1` was 22.5%.
The value for `O=C(c1ccc2c(c1)OCO2)N(c1ccc(Cl)cc1)C1C=CS(=O)(=O)C1` (stereo not drawn) was -16.8%; that for `CC(CC(=O)OCC(=O)NCc1ccc(Cl)cc1)c1ccccc1` (stereo not drawn) was -7.65%.
Then `Cc1oc(-c2cccc(Cl)c2)nc1CN1CCC(C(=O)NCc2cccnc2)CC1`, with -60.9%; and `Cc1ccc(CSCCNC(=O)CN(c2cccc([N+](=O)[O-])c2)S(C)(=O)=O)cc1`, with -53.2%.
As to `CCOC(=O)c1c(-c2ccc(C)o2)csc1NC(=O)CSc1nnnn1-c1ccccc1`, the “hERG current change (%, negative = inhibition) at 10uM” value came to -3.66%.
In the case of `COc1ccc(CN2CCN(C(c3ccc(F)cc3)c3ccc(F)cc3)CC2)c(OC)c1OC.Cl`, the “hERG current change (%, negative = inhibition) at 10uM” value was -13.3%.

The values are drawn from paper PMC4336329 (PLoS ONE, 2015).
